Reference: PubChem BioAssay AID1645886 (National Center for Advancing Translational Sciences (NCATS), 2021)
Values joined by “and” are separate entries in the source; they are usually repeats but may differ in a detail not shown here. Identical values can stand only once. Hit rate of the full screen: of about 16,000 compounds, about 260 (1.6%) were called active. Roughly 14% stayed inconclusive and do not appear here. Calls follow the shape of the dose curve; as a rule, active = well fitted inhibition curve with a large enough effect; inconclusive = small, poorly fitted or top-dose-only effect; inactive = no such curve, though single readings can be large or run the other way. Only a selection was taken, and actives are over-represented in it overall. Where a structure was tested more than once in an assay, its records may differ in their call. *1 amine or outer side, *2 acyl side, *3 side chain or, on linkers, in order; H or OH if unused. Where a SMILES comes first, the peptide text is derived from it. Bridges are numbered along the chain shown (N, C = ends). [ ]: non-standard residue; d: D form. The star is where a group is joined. X12 = NC1=N[C@@H]([C@H](N[*:1])C(=O)[*:2])C[C@H](O)N1; ΔAla(Z-3-ureido) = NC(=O)N/C=C(\N)C(=O)O; β3hOrn = NCCC[C@H](N)CC(=O)*; Dap = NC[C@H](N)C(=O)O

Biological target: Rap guanine nucleotide exchange factor 4 (Homo sapiens) (UniProt Q8WZA2)
Sequence (Q8WZA2 whole entry, looked up): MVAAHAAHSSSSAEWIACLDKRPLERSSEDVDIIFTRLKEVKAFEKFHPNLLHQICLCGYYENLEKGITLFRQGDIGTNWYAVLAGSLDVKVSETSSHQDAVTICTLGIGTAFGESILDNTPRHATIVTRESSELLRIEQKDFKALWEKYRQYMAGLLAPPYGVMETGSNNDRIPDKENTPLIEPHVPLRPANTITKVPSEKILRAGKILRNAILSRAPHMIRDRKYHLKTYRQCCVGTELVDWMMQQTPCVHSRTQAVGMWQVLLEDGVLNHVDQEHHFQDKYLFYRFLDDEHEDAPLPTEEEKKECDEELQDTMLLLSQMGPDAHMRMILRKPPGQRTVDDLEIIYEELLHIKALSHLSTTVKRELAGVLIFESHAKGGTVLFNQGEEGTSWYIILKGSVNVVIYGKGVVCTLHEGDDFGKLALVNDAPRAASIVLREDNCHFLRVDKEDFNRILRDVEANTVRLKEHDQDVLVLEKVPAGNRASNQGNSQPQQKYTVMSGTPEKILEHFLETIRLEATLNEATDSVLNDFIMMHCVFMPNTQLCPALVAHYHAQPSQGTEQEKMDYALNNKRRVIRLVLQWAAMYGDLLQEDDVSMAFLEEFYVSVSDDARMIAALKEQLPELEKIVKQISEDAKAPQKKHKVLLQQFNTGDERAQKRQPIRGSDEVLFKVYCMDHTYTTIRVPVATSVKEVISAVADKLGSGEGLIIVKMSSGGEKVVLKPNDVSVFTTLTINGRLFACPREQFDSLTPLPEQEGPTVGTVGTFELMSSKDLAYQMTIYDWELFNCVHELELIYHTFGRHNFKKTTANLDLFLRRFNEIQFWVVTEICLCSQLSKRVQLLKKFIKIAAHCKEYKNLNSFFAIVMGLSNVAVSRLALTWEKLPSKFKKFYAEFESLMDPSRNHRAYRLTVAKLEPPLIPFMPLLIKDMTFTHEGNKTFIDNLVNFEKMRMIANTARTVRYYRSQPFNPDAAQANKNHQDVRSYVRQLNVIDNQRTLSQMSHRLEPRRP
Experiment: Validation qHTS for antagonist of cAMP-regulated guanine nucleotide exchange factor 4 (EPAC2); also: nearly all actives have a fitted effect of over 40% in size
Conditions: EPAC2 Rap1B BODIPY-GDP exchange, fluorescence; series mostly up to 112 µM; activity, negative = inhibition: at the top concentration
From the text: Principle Investigator: Xiaodong Cheng Ph.D. The University of Texas Medical Branch, […], TX MLPCN Grant: NS066510 In multi-cellular eukaryotic organisms, the effects of cAMP are transduced by two ubiquitously-expressed intracellular cAMP receptors, the classic protein kinase A/cAMP-dependent protein kinase (PKA/cAPK) and the more recently discovered exchange protein directly activated by cAMP/cAMP-regulated guanine nucleotide exchange factor (EPAC/cAMP-GEF). Both PKA and EPAC are ubiquitously expressed in all tissues, and an increase in intracellular cAMP levels will lead to the activation of both PKA and EPAC. Therefore, careful dissections of the individual role and relative contribution of EPAC and PKA within the overall cAMP signaling in various model systems are critical for further elucidating the mechanism of cAMP signaling. To date no EPAC-specific antagonists and agonist, as well as isoform-specific agonists have been reported, and developing EPAC-specific pharmacological probes to determine the physiological functions that EPAC play in the overall cAMP-mediated signaling remains a major challenge within the research field. Furthermore, identified regulators of EPAC may lead to new mechanism-based therapeutic strategies specifically targeting the EPAC / cAMP-signaling components as EPAC has been implicated to play important roles in major human pathological conditions such as diabetes, heart disease, and cancer. This qHTS will be used to screen the Molecular Libraries Small Molecule Repository (MLSMR) as a concentration-titration series using the NCGC unique quantitative screening (qHTS) platform to find activators for EPAC1. In addition, this assay will also be used as a counterscreen for the EPAC2 qHTS. This fluorescent based assay is developed and validated for EPAC1 that measures exchange using EPAC effector Rap1 complex with BODIPY-GDP, a GDP analog with a tethered fluorophores. Activators are identified by monitoring the change in fluorescence signal as the exchanged free BODIPY-GDP has a reduced fluorescence compared to Rap1-bound BODIPY-GDP. Increase in signal (activation) is the desired outcome for the EPAC1 agonist while no activity in this assay is desired for the EPAC2 agonist counterscreen. Reference: [1] de Rooij, J., Zwartkruis, F. J., Verheijen, M. H., Cool, R. H., Nijman, S. M., Wittinghofer, A., and Bos, J.L. (1998) Nature 396, 474-477.
Briefly, three uL of reagents (100 nM EPAC2, 250 nM RAP1B-BODIPY-GDP, 50 uM GDP) were dispensed into a 1536-well Greiner black solid-bottom medium binding assay plate. Controls and test compounds (23 nL) were transferred to the plate via a Kalypsys pin tool equipped with a 1536-pin array. The plates were centrifuged at 1,000 rpm for 15 seconds followed by 5 minute incubation at room temperature. The assay plates were read at 5 minute intervals for 30 minutes in the ViewLux plate reader using 480nm excitation and 540nm emission filters. The results were normalized to the agonist positive control of 6.5 mM cAMP.
Potency is read from the fitted curve at half-maximal effect.

| Compound | activity, negative = inhibition | Potency |
| --- | --- | --- |
| CCc1noc(C)c1C(=O)NCCN1Cc2cc(OC)ccc2OC(CC)C1 (stereo not drawn) | -18.1% (inactive) |  |
| CC(C)c1cnc(NC(=O)Cc2ccccc2)s1 | -17.2% (inactive) |  |
| COC1(C2=NCCN2)COc2ccccc2O1 (stereo not drawn) | -22% (inactive) |  |
| COc1ccccc1C1CN(Cc2ccccc2O)Cc2ccccc2O1 (stereo not drawn) | -26.5% (inactive) |  |
| NC1CCN(O)C1=O (stereo not drawn) | 9.16% (inactive) |  |
| COc1ccc(Oc2ncc3nc(C)c(=O)n(-c4ccccc4)c3n2)cc1 | -7.31% (inactive) |  |
| COC(=O)C1CCCCN1Cc1ccc2c(c1)CN(Cc1cc(OC)c3c(c1)OCO3)CCO2 (stereo not drawn) | -25.8% (inactive) |  |
| CC[N+](C)(CC)CCC[n+]1c(-c2ccccc2)c2cc(N)ccc2c2ccc(N)cc21 |  | 50.1 µM (active) |
| COc1ccc2[nH]cc(CCNc3ncnc4ccc(-c5ccccc5CN(C)C)cc34)c2c1 | -13.1% (inactive) |  |
| COc1ccc2c(c1)NC(=O)C2CC(=O)N1CCOc2c(cc(-c3cnc4ccccc4c3)cc2OC)C1 (stereo not drawn) | -30.5% (inactive) |  |
| COCCn1c(=O)c(-c2ccc(OC)cc2)nc2cnc(Oc3cccc(Cl)c3)nc21 | -28.7% (inactive) |  |
| O=c1ccn([C@@H]2O[C@H](COP(=O)(O)OP(=O)(O)OP(=O)(O)O)[C@@H](O)[C@H]2O)c(=O)[nH]1 | 1.65% (inactive) |  |
| CN(C)C(=O)c1ccc(-c2cncnc2NC2CCNCC2)cc1 | -12.4% (inactive) |  |
| Cc1cccc(-c2cc(=O)c3cc(C)ccc3o2)c1 | -23.6% (inactive) |  |
| COc1cc(=O)n2c(c1C(=O)NCc1ccco1)CCN(Cc1ccccc1)CC2 | -24.9% (inactive) |  |
| COc1cc(=O)n2c(c1C(=O)NC(C)c1ccco1)CCN(Cc1cc(C)cc(C)c1)CC2 (stereo not drawn) | 8.46% (inactive) |  |
| CCCCCCc1ccc(O)cc1O |  | 39.8 µM (active) |
| COc1ccc(C(=O)N2CCC3(CCCN(C(c4ccccc4)c4ccccc4)C3)CC2)cc1 | -24.7% (inactive) |  |
| c1ccc2c(Nc3ccncc3)nc(-c3ccoc3)nc2c1 | -19% (inactive) |  |
| COc1ccc(-n2c(CNC(=O)c3cc(C(F)(F)F)ccc3Cl)nnc2SC)cc1 | -9.57% (inactive) |  |
| COc1ccccc1CNc1ncnc2ccc(-c3ccc4c(c3)OCO4)cc12 | -17.6% (inactive) |  |
| CCCCC/C=C\C/C=C\CCCCCCCCCC(=O)O | -26.6% [at 11.4 µM] (inactive) |  |
| CCC(C)[C@H]1COCCS(=O)(=O)N1Cc1ccc(C)cc1 (stereo partly drawn) |  | 79.4 µM (active) |
| Cn1cc(-c2nc3cnc(N4CCNCC4)nc3n(CCC#N)c2=O)c2ccccc21 | -18.2% (inactive) |  |

| Compound | activity, negative = inhibition | Potency |
| --- | --- | --- |
| COc1ccc(CN2CCC3(CCC(CNC(=O)c4ccco4)O3)CC2)cc1OC (stereo not drawn) | -2.31% (inactive) |  |
| Cc1ccc2c(C)nc(N3CCCC(C(=O)NC(C)(C)CO)C3)nc2c1 (stereo not drawn) | -14.6% (inactive) |  |
| COCCn1c(=O)c(-c2cccs2)nc2cncnc21 | 7.53% (inactive) |  |
| CC(C)NC(=O)N1CC[C@@]2(CCCN(C(=O)c3ccco3)C2)C1 | -26.8% (inactive) |  |
| CC1C(O)CC2C(C(=O)O)=CO[C@@H](O[C@H]3OC(CO)C(O)C(O)C3O)C21 (stereo partly drawn) | -1.93% (inactive) |  |
| CN1C(=O)CN2CCc3ccccc3C2c2cc(Cl)ccc21 (stereo not drawn) | -22.8% (inactive) |  |
| O=C1CCN(Cc2ccc([N+](=O)[O-])cc2)CCN1[C@H](CO)Cc1ccccc1 | -7.03% (inactive) |  |
| C[C@@H]1O[C@@H](OC[C@H]2O[C@@H](Oc3c(-c4cccc(O)c4O)oc4cc(O)cc(O)c4c3=O)[C@H](O)[C@@H](O)[C@@H]2O)[C@H](O)[C@H](O)[C@H]1O | -20.9% (inactive) |  |
| CC(=O)OCC(=O)[C@@]1(O)CCC2C3CCC4=CC(=O)CC[C@]4(C)C3C(=O)C[C@]21C (stereo partly drawn) | -22.4% (inactive) |  |
| C[N+](C)(C)CCCCCNCC12CC3CC(CC(C3)C1)C2 | -15.6% (inactive) |  |
| COCCNc1ncnc2ccc(-c3ccccc3CN(C)C)cc12 | -5.97% (inactive) |  |
| CS(=O)(=O)N1CCC2(CC1)CN(c1ccncc1)C2 | -32.4% (inactive) |  |
| CC(C)c1ccc2c(c1)c(SC(C)(C)C)c(CC(C)(C)C(=O)O)n2Cc1ccc(Cl)cc1 |  | inactive and 50.1 µM (active) |
| NCCC(=O)c1ccccc1N | -11% (inactive) |  |
| FC(F)(F)c1cccc(-c2cn[nH]c2C2CCCN(Cc3cccn3-c3ccccn3)C2)c1 (stereo not drawn) | -16.2% (inactive) |  |
| Cc1c(S(=O)(=O)O)oc2c1C(=O)C(=O)c1c-2ccc2c1CCCC2(C)C |  | 44.7 µM (active) |
| CN(C)CCc1c[nH]c2ccc(Cn3cncn3)cc12 | -7.05% (inactive) |  |
| Nc1nc2[nH]c(=O)c(=O)[nH]c2c(=O)[nH]1 | -5.47% (inactive) |  |
| COc1ccc(NC(=O)N2CC3(CCN(C(=O)c4cccn4C)CC3)C2)cc1 | -24.9% (inactive) |  |
| CN[C@@H]1[C@H](O[C@H]2[C@H](O[C@H]3[C@H](O)[C@@H](O)[C@H](N=C(N)N)[C@@H](O)[C@@H]3N=C(N)N)O[C@@H](C)[C@]2(O)CO)O[C@@H](CO)[C@H](O)[C@H]1O | -7.91% (inactive) |  |
| O=C(Nc1cccc(F)c1)N1CCC2(CC1)CCN(S(=O)(=O)c1ccccc1)CC2 | -22% (inactive) |  |
| Cc1cccc(CNc2ccnc(-c3cccnc3)n2)c1 | -17.6% (inactive) |  |
| NCCC[C@H](N)CC(=O)N[C@H]1CNC(=O)[C@H]([C@H]2C[C@H](O)NC(N)=N2)NC(=O)/C(=C/NC(N)=O)NC(=O)[C@H](CO)NC(=O)[C@H](CO)NC1=O (β3hOrn-[Dap]SS[ΔAla(Z-3-ureido)][X12]; lactam 1-C) | -5.63% (inactive) |  |
| CC(C)[C@@H]1NC(=O)[C@H](Cc2ccccc2)NC(=O)[C@@H](CC(=O)O)NC(=O)CNC(=O)[C@H](CCCNC(=N)N)NC1=O | -3.61% (inactive) |  |
